Experimental data taken from ChEMBL document CHEMBL1156829.
Whole data set: some 5,400 compounds, median “IFI” near 2, cut for the highest 2% near 22. Many of the other results were omitted from the sample, so the highest values are more common in it than they were.

experiment: NOVARTIS: Inhibition Frequency Index (IFI) - the number of HTS assays where a compound showed > 50% inhibition/induction, expressed as a percentage of the number of assays in which the compound was tested.; format: functional

First: CCCC(=O)N1CCN(c2nc(Cc3ccccc3)c3c(c2C#N)CC(C)(C)OC3)CC1
Second: O=C(Cc1cccs1)N1CCN(c2ccccn2)CC1
The IFI of the first is higher: 4.54% for the first, 2.35% for the second.

Going from `COc1ccc(-c2nc(CN3CCCCC3)ccc2O)cc1` to `COc1ccc(-c2c[n+](CC(=O)c3ccc(Cl)cc3)c3n2CCC3)cc1`, the IFI rises from 0% to 5%.

First: CCOC(=O)C1=C(C)NC2=C(C(=O)C(C(=O)OCC)C(c3ccccc3OC)C2)C1c1sccc1C (stereo not given)
Second: CCOC(=O)c1c(C)oc2c1C(=O)c1ccccc1C2=O
The IFI of the first is higher: 3.49% for the first, 3.17% for the second.

`COc1ccc(C2(CNCC(O)c3cccc([N+](=O)[O-])c3)CCCC2)cc1OC` (stereo not given) and `COc1cc2nc(Nc3ccc(F)cc3)nc(N)c2cc1OC` are the same in IFI: 0% for the first, 0% for the second.

Going from `CC(=O)Nc1cc(C(=O)Nc2ccc(C3=NCCN3)cc2)ccc1C(=O)Nc1ccc(C2=NCCN2)cc1` to `CC(=O)Nc1ccc(-c2nc(-c3ccc(Oc4ccc(-c5[nH]c(-c6ccc(NC(C)=O)cc6)nc5-c5ccccc5)cc4)cc3)c(-c3ccccc3)[nH]2)cc1`, the IFI rises from 0% to 1.54%.

Compared with `Cc1ccn(CC(=O)N2CCOc3c(cc(-c4csc5ccccc45)cc3OCCc3ccccn3)C2)n1`, `COc1ccc2c(c1)[nH]c1c(N3CCN(C(c4ccccc4)c4ccccc4)CC3)ncnc12` is higher in IFI: 4% for the first, 8.77% for the second.

Going from `CCN1C=Cc2ccccc2/C1=C\c1ccc2ccccc2[n+]1CC` to `CC[n+]1c(C=C2C=CN(c3ccc(Cl)cc3)C=C2)ccc2ccccc21`, the IFI falls from 23.6% to 15.4%.

Compared with `CC[n+]1c(/C=C/c2ccc(Cl)cc2)ccc2ccccc21`, `CC[n+]1c(C=CN(C)c2ccccc2)sc2ccc(Cl)cc21` is higher in IFI: 4.84% for the first, 9.09% for the second.

`O=C(CCl)Nc1ccc(OC(F)F)cc1` and `CC(NCc1ccccc1)c1cc(Cl)ccc1O` (stereo not given) are the same in IFI: 0% for the first, 0% for the second.

Going from `COc1ccc2nc(-c3ccccc3)cc(NCCN(C)C)c2c1` to `COc1ccc2c(c1)c(C)cc[n+]2Cc1ccccc1`, the IFI rises from 3.51% to 6.3%.

Compared with `O=c1cc(NC2CCN(CCCc3ccccc3)CC2)c2cc(Cl)ccc2o1`, `CC(C)(C)CC(=O)NCc1ccc(OC2CCN(CC(c3ccccc3)c3ccccc3)CC2)cc1` is higher in IFI: 0% for the first, 7.04% for the second.

Going from `CCOC(=O)c1cnc2cc(OCC(C)C)c(OCC(C)C)cc2c1O` to `COc1cc(NC(C)CCCN(Cc2ccc(OC)c(OC)c2)C(=O)CC(C)CC(C)(C)C)c2ncccc2c1` (stereo not given), the IFI rises from 0.649% to 3.64%.

First: c1ccc(C2=NN(c3ccccc3)C(c3ccc4c(c3)OCO4)N2c2ccc(N3CCOCC3)cc2)cc1 (stereo not given)
Second: c1cn2c(-c3ccc(N4CCOCC4)cc3)cnc2c(NCc2ccc3c(c2)OCO3)n1
The IFI of the first is higher: 23.1% for the first, 0% for the second.

First: CN1c2ccccc2N(C)C1c1ccc2c(c1)OCO2
Second: COc1ccc(-c2ccc(C=NNC(=O)CNC(=O)c3ccc4c(c3)OCO4)o2)cc1Cl
The IFI of the first is higher: 0.621% for the first, 0% for the second.

Compared with `CCN1CCN(c2cc(C)c3cc(NC(=O)c4ccc(F)c([N+](=O)[O-])c4)ccc3n2)CC1`, `CN1CCc2c(sc3nc(SCc4ccc(F)cc4)n(-c4ccccc4)c(=O)c23)C1` is lower in IFI: 6.67% for the first, 2.5% for the second.

`Cc1cc(Nc2cccc3ccccc23)nc(Nc2cccc3ccccc23)n1` and `Cc1ccc(Nc2nc(NCc3ccccc3)c3ccccc3n2)cc1` are the same in IFI: 0% for the first, 0% for the second.

Compared with `O=S(=O)(c1ccccc1)N1CCN(CC2CNCCO2)CC1` (stereo not given), `Cc1oc2c(c1C(=O)NCC1CCCO1)C(=O)c1ccccc1C2=O` (stereo not given) is higher in IFI: 1.41% for the first, 17% for the second.

First: Cc1oc2c(c1C(=O)NC1CCS(=O)(=O)C1)C(=O)c1ccccc1C2=O (stereo not given)
Second: Cc1oc2c(c1C(=O)N1CCC(C)CC1)C(=O)c1ccccc1C2=O
The IFI of the first is higher: 29.7% for the first, 15.4% for the second.

Compared with `Cc1oc2c(c1C(=O)NCc1cccnc1)C(=O)c1ccccc1C2=O`, `Cc1oc2c(c1C(=O)NCCCn1ccnc1)C(=O)c1ccccc1C2=O` is higher in IFI: 17.5% for the first, 24.3% for the second.

First: COc1cc(NC(C)CCCN(Cc2ccc(F)cc2)C(=O)CCc2ccccc2)c2ncccc2c1 (stereo not given)
Second: Oc1c(C(Nc2ccccn2)c2cccc(Cl)c2Cl)ccc2cccnc12 (stereo not given)
The IFI of the first is lower: 1.71% for the first, 15.4% for the second.

Compared with `COc1ccc(C[C@H](N)C(=O)N[C@H]2[C@@H](O)[C@H](n3cnc4c(N(C)C)ncnc43)O[C@@H]2CO)cc1`, `Cc1ccc(CSCc2ccc(C(=O)NC3CC3)o2)cc1` is lower in IFI: 30.8% for the first, 0% for the second.

Going from `COCCN1C(=O)c2[nH]nc(-c3ccccc3O)c2C1c1ccc(SC)cc1` (stereo not given) to `Oc1ccccc1-c1nc2sc(-c3ccccc3O)nc2s1`, the IFI rises from 0% to 11%.

First: C[n+]1c2ccccc2nc2ccc(NCCc3cnc[nH]3)cc21
Second: C[n+]1c2ccccc2nc2ccc(NC3CCCCC3N)cc21 (stereo not given)
The IFI of the first is lower: 15.4% for the first, 23.1% for the second.

Compared with `Cc1ccc(S(=O)(=O)c2c(COC(=O)c3cccc(C)c3)c(-c3ccccc3)nn2C)cc1`, `COc1cccc(C(=O)Oc2ccccc2-c2nc3cc(C)ccn3c2NC(C)(C)CC(C)(C)C)c1` is lower in IFI: 3.9% for the first, 3.74% for the second.

Going from `CN[C@H]1C[C@@H]2O[C@](C)([C@H]1O)n1c3ccccc3c3c4c(c5c6ccccc6n2c5c31)C(=O)NC4` to `COc1ccc(NC(=O)C2c3ccccc3C(=O)N(C3CCCC3)C2c2cccs2)cc1Cl` (stereo not given), the IFI falls from 46.2% to 6.25%.

Compared with `COc1cc2c(-c3cc(Br)ccc3O)nc3c(c(-c4ccccc4)nn3-c3ccccc3)c2cc1OC`, `C[n+]1c(C=CNc2ccccc2)n(-c2ccccc2)c2ccc(Cl)cc21` is higher in IFI: 3.03% for the first, 12.5% for the second.

Going from `CC[n+]1c(C=CN(C)c2ccccc2)oc(-c2ccccc2)c1-c1ccccc1` to `CC[n+]1c(/C=C/N(C)c2ccccc2)sc(-c2ccccc2)c1-c1ccccc1`, the IFI falls from 22.7% to 14.3%.

Going from `Clc1ccc(-c2c[n+](-c3ccccc3)c3n2CCS3)cc1` to `Cc1ccc(-c2c[n+](-c3ccccc3)c3n2CCCS3)cc1`, the IFI rises from 0.725% to 7.69%.

Going from `CC(C)(C)c1ccc(-c2c[n+](-c3ccccc3)c3n2CCCS3)cc1` to `O=C(C[n+]1cc(-c2ccccc2)n2c1CCC2)c1ccc(C2CCCCC2)cc1`, the IFI falls from 23.1% to 12.5%.

First: CC1CNC2C(C)C3C(CC4C5CCC6CC(N)CCC6(C)C5CCC43C)OC2(O)C1 (stereo not given)
Second: COc1cc(C(=O)NC2CC3CCC(C2)N3C2CC2)cc(OC)c1OC (stereo not given)
The IFI of the first is higher: 5.26% for the first, 0% for the second.

First: N#C/C(=C\c1ccc(Sc2ccccc2)o1)c1nc2ccccc2[nH]1
Second: CCN(CC)c1ccc(/C=C(/C#N)c2nc3ccccc3[nH]2)o1
The IFI of the first is lower: 6.74% for the first, 7.69% for the second.

Compared with `N#C/C(=C\C=C\c1ccc([N+](=O)[O-])o1)c1nc2ccccc2[nH]1`, `O=C(N/C(=C/C=C/c1ccccc1)C(=O)N1CCCCC1)c1ccc([N+](=O)[O-])cc1` is lower in IFI: 28.6% for the first, 0.685% for the second.

First: O=C(C[n+]1cc(-c2ccc(Cl)cc2)n2c1CCC2)c1ccc(C2CCCCC2)cc1
Second: O=C1CCC(c2ccc(Cl)c(Cl)c2)c2ccc(O)cc21 (stereo not given)
The IFI of the first is higher: 27.5% for the first, 0% for the second.

Going from `c1cc2cc(CN3CCc4nc(N5CCCCC5)sc4C3)ccc2[nH]1` to `C=CCSc1nc(N)c2c3c(sc2n1)CN(CCC)CC3`, the IFI rises from 4.17% to 14%.

First: CC1C/C(=C/c2ccncc2)C(=O)/C(=C/c2ccncc2)C1 (stereo not given)
Second: COc1cc(/C=C2\CC/C(=C\c3cc(OC)c(OC)c(OC)c3)C2=O)cc(OC)c1OC
The IFI of the first is higher: 33.3% for the first, 2.7% for the second.

Going from `COc1cc2nc(N3CCN(c4nc(N)c5cc(OC)c(OC)cc5n4)CC3)nc(N)c2cc1OC` to `COc1ccc(-c2cc(C3CCN(c4nc(N)c5cc(OC)c(OC)cc5n4)CC3)n[nH]2)cc1OC`, the IFI falls from 23.1% to 7.41%.

First: CCc1c2ccc(C)n2cc[n+]1CC
Second: CCC1=[N+](C)c2cccc3cccc(c23)N1C
The IFI of the first is higher: 6.02% for the first, 3.12% for the second.

First: COc1ccc2c(c1)C(C)=CC(C)(C)N2C(=O)CSc1nnc(-c2ccc(C)cc2)o1
Second: CC[n+]1c(/C=C/C=C2\N(C)c3ccccc3C2(C)C)n(-c2ccccc2)c2ccc(C)cc21
The IFI of the first is lower: 0% for the first, 21.4% for the second.

Going from `CC1CN(C(=O)C(Cc2c[nH]c3ccccc23)NC(=O)C(c2ccccc2)c2ccccc2)CCN1C(=O)NCc1ccccc1` (stereo not given) to `Brc1ccc(-c2n(Cc3ccccc3)c3ccccc3[n+]2Cc2ccccc2)o1`, the IFI rises from 0% to 15.4%.

Compared with `CCCCNC(=O)NC(Cc1c[nH]c2ccccc12)C(=O)NC1CCCCC1` (stereo not given), `CC[n+]1c(/C=C/C=C2\N(C)c3ccccc3C2(C)C)n(CCCOC(C)=O)c2ccccc21` is higher in IFI: 4.21% for the first, 14.3% for the second.

Going from `CC(C)C[C@@H](NC(=O)[C@H](C)NC(=O)CNC(=O)[C@@H](NC=O)C(C)C)C(=O)N[C@@H](C)C(=O)N[C@@H](C(=O)N[C@H](C(=O)N[C@@H](C(=O)N[C@@H](Cc1c[nH]c2ccccc12)C(=O)N[C@H](CC(C)C)C(=O)N[C@@H](Cc1c[nH]c2ccccc12)C(=O)N[C@H](CC(C)C)C(=O)N[C@@H](Cc1c[nH]c2ccccc12)C(=O)N[C@H](CC(C)C)C(=O)N[C@@H](Cc1c[nH]c2ccccc12)C(=O)NCCO)C(C)C)C(C)C)C(C)C` to `CCC(=O)CC(O)C[C@@H](C)C[C@H](NC(=O)[C@@H]1C[C@H](C)CN1C(=O)/C=C/[C@@H](C)CC)C(=O)N[C@H](C(=O)NC(C)(C)C(=O)N[C@@H](CC(C)C)C(=O)N[C@@H](CC(C)C)C(=O)NC(C)(C)C(=O)NC(C)(C)C(=O)NCCC(=O)N[C@@H](C)CN(C)C)[C@H](O)C(C)C` (stereo not given in full), the IFI falls from 27.6% to 12.1%.

Compared with `CC[n+]1c(/C=C/C=C2\N(C)c3ccccc3C2(C)C)n(-c2ccccc2)c2cc(Cl)ccc21`, `CC[n+]1c(/C=C/C=C2\N(C)c3ccccc3C2(C)C)n(-c2ccccc2)c2ccc(Cl)cc21` is lower in IFI: 33.3% for the first, 21.4% for the second.

Compared with `CN1/C(=C\C=C\C2=[N+](C)c3ccc4ccccc4c3C2(C)C)C(C)(C)c2ccccc21`, `CC[n+]1c(C=CC=C2N(C)c3ccccc3C2(C)C)sc2ccccc21` is higher in IFI: 23.1% for the first, 28.6% for the second.

First: CC[n+]1c(C=CN(C)C)sc2ccccc21
Second: CCN1/C(=C/C=C/c2sc3ccccc3[n+]2CC)Sc2ccccc21
The IFI of the first is lower: 4.62% for the first, 21.7% for the second.

First: CC[n+]1c(/C=C/C=C2\N(C)c3ccccc3C2(C)C)n(Cc2ccccc2)c2ccccc21
Second: CC1=C(C=CC(C)C=NNC(=O)c2ccncc2)C(C)(C)CCC1 (stereo not given)
The IFI of the first is higher: 32.6% for the first, 0% for the second.
